# The list is not random: actives were taken first. Their share in the collection is about 9.3%.
# HCV inh = qHTS Assay for Inhibitors of Hepatitis C Virus (HCV) | Huh7.5.1 HCVcc-Cre infection, luciferase reporter, 44 h | Potency, µM (top dose mostly 41.8 µM), for inactives: top-dose activity change, negative = inhibition, actives largely listed as inhibitors | hit rate 3.4% among 340,000; further: potency means the concentration at half of the fitted maximal effect
#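 HCVcc-Cre virus at an moi near 0.5 was added right after compound to cells cultured 4 h from seeding (1,000 cells/well). Luciferase activity was determined 44 h later, 15 min after substrate addition at RT.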
# Vaccinia mCherry = qHTS for Stage-Specific Inhibitors of Vaccinia Orthopoxvirus: mCherry Reporter Primary qHTS; Vaccinia virus mCherry reporter infection, fluorescence; Potency, µM (doses to about 36.5 µM), inactives show at the highest dose activity change, negative = inhibition, usual class: inhibitors; hit rate 0.63% among 310,000; AID 720579, 2013; calls by dose curve; tested in A549 cells; further: potency means the concentration at half of the fitted maximal effect; nearly all actives have a fitted effect of over 35% in size
# FMDV inh = High Throughput Screening for Foot and Mouth Disease Virus Antivirals; FMDV antiviral cell-based qHTS; Potency, µM (highest dose often 57.9 µM), inactives show at the top dose activity change, negative = inhibition, hits mostly inhibitors; hit rate 1.2% among 410,000; AID 1159524, 2015; calls by dose curve; tested in HEK293T cells; further: read-out not given here; potency means the concentration at half of the fitted maximal effect; nearly all actives have a fitted effect of over 45% in size
# HCMV antiviral = qHTS Assay for inhibitors of the human cytomegalovirus (HCMV). activity change, negative = inhibition, % at 57.5 µM. HFF cells, HCMV-luciferase reporter, 72 h; hits give low values. hit rate 4.5% among 410,000. AID 1259415, 2018; in the data active means activity change below about -60%; inconclusive means no clear call, values can overlap the other calls; inactive means above about -39%
#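 Luciferase read-out from HCMV-luciferase-infected HFFs (MOI 1 PFU/cell) 72 h post infection at 37C; compounds added after 16 h cell attachment; activity normalized between buffer-only basal and Salinomycin (10uM) inhibitor controls.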
# Sm TGR block = qHTS Assay for the Inhibitors of Schistosoma Mansoni Peroxiredoxins | hit rate 3% among 360,000 | purified TGR, DTNB reduction, TNB absorbance 405 nm | Schistosoma mansoni thioredoxin glutathione reductase (TGR), Q962Y6 | AID 485364, 2010 | Potency, µM (highest dose often 114 µM), for inactives: at the top dose activity change, negative = inhibition, actives largely listed as inhibitors; further: potency means the concentration at half of the fitted maximal effect; nearly all actives have a fitted effect of over 60% in size
#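 First, TGR (20 nM dispensed) and NADPH were mixed with compound. Second, a 15 min room-temperature incubation followed. Third, further NADPH and then DTNB were added to start the reaction. Finally, TNB absorbance was monitored kinetically.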
# Vaccinia Venus = qHTS for Stage-Specific Inhibitors of Vaccinia Orthopoxvirus: Venus Reporter Primary qHTS | hit rate 0.46% among 330,000 | Potency, µM (doses to about 36.5 µM), without a hit: top-dose activity change, negative = inhibition, usual class: inhibitors | Vaccinia virus Venus reporter expression, fluorescence | AID 720580, 2013; calls by dose curve; tested in A549 cells; further: potency means the concentration at half of the fitted maximal effect; nearly all actives have a fitted effect of over 30% in size
# Active calls of the source: *; i = inactive; ? = inconclusive; nt = no result given; [ ] = remark or other dose. Unless noted, the call rests on the fitted dose curve; in most records, active means well fitted curve in the direction sought with a large enough effect; inconclusive means small, poorly fitted or top-dose-only effect, or another doubt; inactive means no such curve, though single readings can be large; an effect the other way counts as inactive or inconclusive. On the % scale 0 is the no-effect control and ±100 the full control effect.
SMILES,HCV inh,Vaccinia mCherry,FMDV inh,HCMV antiviral,Sm TGR block,Vaccinia Venus
CS(=O)(=O)c1ccc(Cl)c(NC(=O)COC(=O)/C=C/c2cnc3ccccc3n2)c1,10%,3%[7.34 µM],7%,29,2%,14%[7.34 µM]
Cc1ccc(NC(=O)CSc2nc3ccccc3c3nc(CCn4c(C)nc5ccccc54)nn23)cc1F,nt,?,-27%,-11,-1%,?
CC(c1nnc(Sc2nnnn2-c2ccccc2)n1-c1ccc(F)cc1)N(C)C (stereo not given),-3%,13µM*,-28%,?,16%,?
CN1COc2ccc3ccccc3c2C1,10%,-9%,-11%,-37,4µM*,-11%
Cc1ccccc1NC(=O)c1ccc(Nc2c([N+](=O)[O-])cc([N+](=O)[O-])c3ccccc23)cc1,14µM*,?,?,-92*,6%,-25%
c1ccc(Oc2nc3ccccc3n3cccc23)cc1,10µM*,nt,-20%,-10,-11%,-27%
CCC(=O)c1cn(CC(=O)Nc2cccc(C)c2C)c2ccccc12,?,-17%,-18%,4,2%,-1%
Fc1ccc(-[n+]2nc(Nc3ccccc3)sc2-c2c(Cl)cccc2Cl)cc1,10µM*,?,?,?,0%,?
Cc1cc(Cn2cnc3c2C[C@@H](C(=O)O)N(C(=O)C(c2ccccc2)c2ccccc2)C3)ccc1N(C)C,nt,nt,-16%,nt,nt,nt
CC(C)(C)C1CCC(CN2CCC(CN3C(=O)C(=O)NC[C@@H]3Cc3ccccc3)CC2)CC1 (stereo not given in full),-23%,-10%,-25%,-33,nt,-17%
COc1cccc(N2C(=O)CN(Cc3ccc(OC)c(OC)c3)C2=S)c1,-21%,i,-20%,43,0%,-4%
CCc1c(-c2ccccc2F)ncn1Cc1cccc(-c2ccccc2)c1,nt,?,?,-71*,nt,?
O=C(C=Cc1ccccc1)c1cc(Br)ccc1O,-22%,-12%,?,-22,nt,-8%
COc1ccccc1N1CCN(C(=O)C2CCCN(c3ncnc4c3nc3n4CCCCC3)C2)CC1 (stereo not given),?,-2%,?,7,2%,-21%
NC(=S)Nc1cccc2cnccc12,-6%,nt,-24%,-6,9%,-14%
CC(C)Cc1nc2oc3c(NCCCN4CCOCC4)ncnc3c2c2c1CCC2,10µM*,nt,-3%,?,0%,nt
COc1ccc(NC(=O)c2c(NCc3ccc(OC)c(OC)c3OC)sc3c2CCC3)c(OC)c1,nt,-15%,?,-1,40µM*,-3%
Cc1cc2nc(N=C(N)N)nc(C)c2cc1C,?,nt,?,-99*,2%,nt
N#Cc1c2ccc(OCC(=O)NCc3ccco3)cc2n2ccccc12,?,-20%,-2%,-3,-18%,8%
CCN(CC)c1ccc(-c2nn3c(-c4n[nH]c5c4CCC5)nnc3s2)cc1,7.9µM*,nt,-27%,35,0%,?
CC1CCN(c2nc(-c3cccnc3)nc3scc(-c4ccccc4)c23)CC1,22µM*,nt,-4%,35,5%,nt
CCOc1ccc(S(=O)(=O)Nc2ccc(C(=O)N3CCCC3)cc2)cc1,4%,nt,24%,22,16%,nt
COCCN(Cc1ccccc1)C(=O)c1cccc(S(=O)(=O)N2CCN(Cc3ccccc3)CC2)c1,nt,?,?,-33,nt,-25%
O=C(CC1C(=O)NCCN1Cc1cccc(F)c1)NCCCN1CCCC1=O (stereo not given),15%,-10%,-8%,21,0%,1%
COc1cc(/C=C/C(=O)NC(=O)c2ccccc2O)ccc1OC(C)=O,-16%,5.6µM*,35%,16,-13%,?
SMILES,HCV inh,Vaccinia mCherry,FMDV inh,HCMV antiviral,Sm TGR block,Vaccinia Venus
CCCN(CC(=O)Nc1ccccc1C)C(=O)c1ccc(-c2ccc([N+](=O)[O-])cc2)o1,?,nt,?,-33,6.3µM*,nt
Cn1c(O)c(/C=N/NC(=O)c2ccncc2)c(=O)n(C)c1=S,8%,nt,1%,119,20µM*,nt
Cc1cc(C)cc(C(=O)N2CC(=O)Nc3ccccc32)c1,-22%,-19%,-7%,-81*,7%,?
S=C(NN=C(c1ccccc1)c1ccccn1)N(Cc1ccccn1)Cc1ccccn1,1.3µM*,2.5µM*,-20%,-97*,nt,?
Cc1ccc(-c2nnc(Nc3ccccc3)c3ccccc23)cc1S(=O)(=O)N1CCOCC1,nt,?,?,-1,-4%,-20%
Cc1nc(OCc2ccccc2)c2ccccc2n1,?,nt,?,-20,-23%,-16%
O=S(=O)(Nc1cccc(-n2cnnn2)c1)c1ccccc1C(F)(F)F,13%,nt,19%,20,0%,nt
CSc1nc(N)nc(SCC(=O)Nc2cccc(F)c2)c1C#N,?,?,?,-65*,-4%,?
Cc1ccc2nc3c(nc2c1C)C(O)=C3O,1%,-4%,-27%,40,7.9µM*,-3%
Cc1cccc(-c2nc(SCC(=O)Nc3ccc4c(c3)OCCO4)c(-c3ccccc3)[nH]2)c1,nt,-23%,-5%,-31,-3%,-28%
CCOc1ccccc1-n1cnc(C#N)c1N,0%,i,2%,-23,-6%,-7%
Cc1ccc(/C=C2\SC(=S)N(CCCC(=O)NNC(=O)c3ccccc3O)C2=O)cc1,?,nt,8.9µM*,-93*,12%,nt
Cc1ccc(S(=O)(=O)c2cccc(S(=O)(=O)N3CCOCC3)c2)cc1S(=O)(=O)N1CCOCC1,8%,-11%,-11%,-4,6%,-3%
Cc1ccc(C(=O)C[n+]2cc(Br)cc(Br)c2)cc1[N+](=O)[O-],?,-8%,-17%,-32,32µM*,-1%
Cc1ccc(N2C(=O)NC(=O)/C(=C/c3ccc(OC(=O)c4cccs4)cc3)C2=O)cc1,17%,nt,0%,-38,35µM*,nt
COCCCN(C(=O)c1ccco1)c1nc(-c2ccc(OC)cc2)cs1,?,-21%,-23%,46,-3%,-18%
Cc1cc(C)cc(OCC(=O)O/N=C(\N)c2ccccn2)c1,-10%,nt,18%,23,-2%,-1%
O=C(NC1CCCc2c1cnn2-c1ccccc1F)c1ccncc1 (stereo not given),nt,?,?,-84*,nt,-29%
Cc1c([N+](=O)[O-])cc(C(=O)Nc2ccc(Cc3ccncc3)cc2)cc1[N+](=O)[O-],?,nt,?,1,-1%,nt

# Screening results as filed in PubChem.
